The target of experiment [1] is Thyroid hormone receptor alpha (Rattus norvegicus) + Thyroid hormone receptor beta (Rattus norvegicus) (UniProt P18113+P63059). The experiment in a line: TOX21_TR_LUC_GH3_Antagonist_Followup: Tox21 GH3 Thyroid Hormone Receptor Antagonism Luciferase Follow-Up Assay (AID 2283942). An outline of the steps: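 Confirmatory qHTS, antagonist mode: T3 (1.0 nM final) + test cpd, 15 conc, 92 uM–5nM final, GH3 rat pituitary line, 24 h, 37C. Luc reporter, RLU vs DMSO.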

The target in experiment [2] is THRA (gene 7067) (UniProt P10827). The experiment in a line: TOX21_TRA_COA_Antagonist_Followup_ratio: Tox21 Thyroid Hormone Receptor alpha Antagonism through Coactivator Recruitment Follow-Up Assay, Ratio (AID 2283953). An outline of the steps: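 This follow-up to the GH3 luciferase screen checks specificity in a cell-free format. It measures SRC-2 coactivator peptide binding to TRα LBD by TR-FRET and scores loss of ratio signal relative to DMSO.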

For experiment [3], the target named is THRB (gene 7068) (UniProt P10828). Briefly: TOX21_TRB_BLA_Antagonist_Followup_ratio: Tox21 Thyroid Hormone Receptor beta Antagonism Beta-lactamase (BLA) Follow-Up Assay, Ratio (AID 2283958). An outline of the steps: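 GAL4-DBD/human TRβ-LBD fusion in GeneBLAzer UAS-bla HEK293T cells, 3,000 cells/well in phenol red-free DMEM with 2% charcoal-stripped FBS; compounds at 11 concentrations in triplicate, 18 h at 37C. CCF4-AM substrate 2 h, 460:530 nm ratio relative to DMSO.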

A short description of experiment [4]: TOX21_TRB_BLA_Antagonist_Followup_viability: Viability Assessment in the Tox21 Thyroid Hormone Receptor beta Antagonism Beta-lactamase (BLA) Follow-Up Assay (AID 2283961). An outline of the steps:
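HEK293T cells with GAL4-human TRβ LBD and UAS-bla reporter, 3,000 cells/well in 2% charcoal-stripped FBS medium; 11-point concentrations in triplicate, 18 h at 37C. Viability from ATP by CellTiter-Glo luminescence, 30 min RT, same plates.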

The target in experiment [5] is THRB (gene 7068) (UniProt P10828). The experiment in a line: TOX21_TRB_COA_Antagonist_Followup_ratio: Tox21 Thyroid Hormone Receptor beta Antagonism through Coactivator Recruitment Follow-Up Assay, Ratio (AID 2283967). An outline of the steps: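 Test compound was incubated with 5.0 nM GST-TRβ LBD in 0.10% BSA. Then 200 nM fluorescein-SRC-2 peptide and 2 nM terbium anti-GST antibody were added. TR-FRET (520:495 nm) was measured and normalized to DMSO and T3 controls.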

For experiment [6] the target is unchanged. Briefly: TOX21_TRB_BLA_Agonist_Followup_ratio: Tox21 Thyroid Hormone Receptor beta Agonism Beta-lactamase (BLA) Follow-Up Assay, Ratio (AID 2283954). The source says:
The GeneBLAzer TRb-UAS-bla HEK293T assay kit for human TRb (ThermoFisherScientific Catalog No. K1684) was used as a secondary assay for specificity (TRb-bla). This assay contained the ligand-binding domain (LBD) of the human TRb fused to the DNA-binding domain of GAL4 stably integrated in the GeneBLAzer UAS-bla HEK293Tcell line. The reporter gene, b-lactamase, is under the transcriptional control of a UAS that binds the GAL4 DNA-binding domain. A cell viability assay was run in parallel for these cells as well using the CellTiter-Glo viability assay kit.TOX21_TRB_BLA_Agonist_Followup_ratio is an assay readout measuring reporter gene via receptor activity and designed using inducible reporter (beta lactamase induction) detected with GAL4 b-lactamase reporter gene. The signal is derived from the ratio of cleaved (ch2) to uncleaved (ch1) reporter gene substrate used as the measure of target activity.Data from the assay component TOX21_TRB_BLA_Agonist_Followup_ratio was analyzed into 1 assay endpoint. This assay endpoint, TOX21_TRB_BLA_Agonist_Followup_ratio, was analyzed in the positive analysis fitting direction relative to DMSO as the negative control and baseline of activity. […] Furthermore, this assay endpoint can be referred to as a primary readout, because this assay has produced multiple assay endpoints and this ratio serves a reporter gene function to understand target activity. […]

Inconclusive results are not listed. Calls of active or inactive are those of the source. Rule for the calls: active = hit-call score of the fitted dose curve at least 0.9, where 1 is the maximum; inconclusive = response in the unintended direction; inactive = score below 0.9.

THRB (gene 7068), sequence (P10828 whole entry, looked up, the tested form may be a part): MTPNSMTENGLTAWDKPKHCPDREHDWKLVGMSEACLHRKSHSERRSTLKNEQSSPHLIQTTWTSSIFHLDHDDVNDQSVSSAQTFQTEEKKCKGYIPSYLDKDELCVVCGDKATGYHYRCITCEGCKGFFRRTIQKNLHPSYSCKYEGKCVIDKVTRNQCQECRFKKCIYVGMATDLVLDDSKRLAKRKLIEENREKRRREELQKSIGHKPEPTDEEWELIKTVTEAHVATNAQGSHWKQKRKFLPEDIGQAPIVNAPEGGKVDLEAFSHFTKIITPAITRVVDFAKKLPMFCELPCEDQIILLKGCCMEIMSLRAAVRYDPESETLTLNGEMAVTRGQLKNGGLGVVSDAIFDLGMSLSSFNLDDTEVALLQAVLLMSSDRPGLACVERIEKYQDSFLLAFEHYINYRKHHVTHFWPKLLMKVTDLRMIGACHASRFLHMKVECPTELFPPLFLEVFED
THRA (gene 7067), sequence (P10827 whole entry, looked up, the tested form may be a part): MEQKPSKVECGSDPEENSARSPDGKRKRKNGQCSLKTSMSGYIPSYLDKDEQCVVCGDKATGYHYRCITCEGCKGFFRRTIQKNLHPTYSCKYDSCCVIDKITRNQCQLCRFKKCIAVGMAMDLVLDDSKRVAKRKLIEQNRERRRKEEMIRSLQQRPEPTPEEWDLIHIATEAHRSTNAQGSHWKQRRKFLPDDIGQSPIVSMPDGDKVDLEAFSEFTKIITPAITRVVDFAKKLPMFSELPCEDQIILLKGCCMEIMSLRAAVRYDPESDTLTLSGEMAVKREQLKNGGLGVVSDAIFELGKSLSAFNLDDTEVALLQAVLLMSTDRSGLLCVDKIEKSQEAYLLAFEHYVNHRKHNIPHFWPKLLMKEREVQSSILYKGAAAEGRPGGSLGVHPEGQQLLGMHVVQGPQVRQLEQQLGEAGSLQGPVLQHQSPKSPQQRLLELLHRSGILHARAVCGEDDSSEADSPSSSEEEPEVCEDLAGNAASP

Turning to `Oc1c(Cl)cc(Cl)c(Cl)c1Cc1c(O)c(Cl)cc(Cl)c1Cl`, the values for the half-maximal activity concentration (AC50) in experiment [1], in experiment [3] and in experiment [4] were 12.7 µM (active), 20 µM (active) and 8.64 µM (active), respectively. Besides, the outcome in experiment [2] and in experiment [5] was inactive.

`OCCCCC(O)CO` (configuration not stated): the result in experiment [6] was inactive.

For the compound `C[C@H](CCC(=O)NCC(=O)O)[C@H]1CC[C@H]2[C@@H]3[C@H](O)C[C@@H]4C[C@H](O)CC[C@]4(C)[C@H]3C[C@H](O)[C@]12C`, the result in experiment [6] was inactive.

The AC50 is the concentration giving half of the maximal activity seen.

For the origin of these results see PubChem BioAssay (EPA / NIEHS).
